Pf growth 48h: P. falciparum growth inhibition at 48 hours (one generation). P. falciparum luciferase growth in erythrocytes, 48 h. Potency, µM (highest dose often 28.7 µM), actives largely listed as inhibitors. hit rate 5.9% among 310,000. AID 504832
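Read-out is firefly luciferase luminescence from an integrated reporter in P. falciparum, so falling signal marks reduced parasite growth. Infected erythrocytes were at 2% hematocrit and 0.1% parasitemia (final) in Albumax-supplemented RPMI 1640.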
Pf growth 96h: P. falciparum growth inhibition at 96 hour, primary screen for plastid delayed-death inhibitors | Potency, µM (highest dose often 28.7 µM), usual class: inhibitors | P. falciparum luciferase reporter growth, 96 h | hit rate 6.9% among 320,000 | AID 504834
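Two parasite generations (96 h, 37 C, 5% CO2) of compound exposure in infected erythrocytes (0.05% parasitemia, 2% hematocrit). Luciferase-reporter P. falciparum; decreased luminescence indicates inhibited growth, aimed at apicoplast-acting delayed death.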
Shiga toxin inh: blocks Shiga toxin action in Vero cells; Vero cells, Shiga toxin protein synthesis inhibition reporter; inhibition, % at 38.7 µM; hit rate 9.2% among 290,000; in the data active = inhibition mostly above about 28%, no sharp cut-off; inactive = mostly below about 43%
LmPK inhibitor: blocks Leishmania mexicana pyruvate kinase activity | Q27686 | Potency, µM (series often up to 57.5 µM), actives largely listed as inhibitors | purified LmPK, Kinase-Glo ATP luminescence, 1 h | hit rate 0.37% among 290,000 | AID 1721
Target sequence (Q27686 whole entry, looked up): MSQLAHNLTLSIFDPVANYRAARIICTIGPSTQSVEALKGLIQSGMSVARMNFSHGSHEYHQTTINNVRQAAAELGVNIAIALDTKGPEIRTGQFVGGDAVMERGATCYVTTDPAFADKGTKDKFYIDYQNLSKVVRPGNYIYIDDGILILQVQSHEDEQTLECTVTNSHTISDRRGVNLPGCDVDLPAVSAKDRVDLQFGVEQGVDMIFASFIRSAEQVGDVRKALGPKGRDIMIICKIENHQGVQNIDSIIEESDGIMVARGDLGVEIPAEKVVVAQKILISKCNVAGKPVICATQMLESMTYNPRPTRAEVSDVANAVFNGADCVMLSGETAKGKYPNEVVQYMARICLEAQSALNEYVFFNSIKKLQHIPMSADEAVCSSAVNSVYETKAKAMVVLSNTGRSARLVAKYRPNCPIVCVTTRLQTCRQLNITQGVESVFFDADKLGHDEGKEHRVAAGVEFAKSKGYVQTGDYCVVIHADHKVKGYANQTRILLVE
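qHTS format; LmPK 0.1 nM; substrates PEP 0.5 mM and ADP 0.1 mM. One-hour room-temperature incubation, then coupled luciferase luminescence; 0.5 nM enzyme wells mark activation.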
CHX counter: counter-screen for Shiga toxin inhibitors: cycloheximide protein synthesis inhibition; cell reporter, cycloheximide protein synthesis inhibition counterscreen; max response, %; hit rate 12% among 300,000; in the data active = max response mostly above about 13%, no sharp cut-off; inactive = mostly below about 14%; also: read at 38.3 µM for the half of the compounds with a filed dose
Of the large screens only hits and unclear results are named; the others gave an inactive call. Shown are actives, neighbours in structure and some others; about 22% of the full set was active somewhere. Unless noted, calls follow the shape of the dose curve; as a rule, active = well fitted inhibition curve with a large enough effect; inconclusive = small, poorly fitted or top-dose-only effect, or another doubt; inactive = no such curve, though single readings can be large or run the other way.

COc1ccc(Cl)cc1NC(=O)CSc1nnc(Cc2cccn2C)n1-c1ccc(F)cc1	Pf growth 48h 13.1µM, Pf growth 96h inconclusive
CN(C1CCCCC1)S(=O)(=O)c1ccc(C(=O)N2CCN(c3nc4ccccc4s3)CC2)cc1	none
CCOC(=O)c1sc(NC(=O)C(C)Sc2nnc(N)s2)nc1C (centres undefined)	none
O=C(CNC(=S)N(Cc1ccccc1F)C1CCCCC1)NCC1CCCO1 (centres undefined)	Pf growth 48h inconclusive
Fc1ccccc1N1CCN(c2cnc3ccccc3n2)CC1	Shiga toxin inh 82, CHX counter 56
COc1ccc(C2c3c(ccc4ccccc34)Oc3ncn4nc(CO/N=C/c5ccccc5)nc4c32)cc1 (centres undefined)	none (no result: Pf growth 96h)
CN(Cc1ccco1)C(=O)CN1C(=O)NC2(CCCCC2)C1=O	none (no result: Shiga toxin inh, LmPK inhibitor, CHX counter)
Cc1ccc(NC(=O)c2ccc(NCc3ccco3)c([N+](=O)[O-])c2)cc1Cl	Pf growth 48h inconclusive
COCCn1c(C)c(C)c2c(NCCc3ccccc3)ncnc21	Shiga toxin inh 67.4, CHX counter 25.0
CC(=O)c1ccc(NC(=S)NCc2ccc(Cl)cc2Cl)cc1	Pf growth 96h inconclusive
O=C1NC(=O)C(=Cc2ccc3c(c2)OCO3)C(=O)N1	Pf growth 96h 9.28µM
Cc1ccc(SCC(=O)N2c3ccccc3Sc3ccccc32)cc1	Pf growth 48h inconclusive
COc1ccc(NC(=O)Cc2coc3cc(C)ccc23)cn1	Pf growth 96h inconclusive, Shiga toxin inh 68.6
COc1ccc(/C=N\NC(=O)c2cccc([N+](=O)[O-])c2)cc1Cn1cc([N+](=O)[O-])cn1	Pf growth 48h inconclusive
Cc1c(C(=O)NCc2nnc(-c3ccccc3)o2)oc2c(F)cccc12	none
CC(C)Oc1ccc(C(CCNCc2ccc(O)cc2)c2ccccc2)cc1 (centres undefined)	Pf growth 48h 1.17µM, Pf growth 96h 1.17µM
COc1ccc(N(CC(=O)N2CCN(Cc3ccccc3)CC2)S(C)(=O)=O)cc1	none
COC(=O)c1ccc(N/C=C\C(=O)c2ccc3c(c2)OCO3)cc1	Shiga toxin inh 56.6, CHX counter 17.8
COc1ccccc1CNC(=O)C(=O)c1cn(CC(=O)N2CCOCC2)c2ccccc12	none
Cc1cccc(N(O)C(=O)Nc2cccc(Cl)c2)c1	Pf growth 48h inconclusive, Pf growth 96h inconclusive, Shiga toxin inh 56, CHX counter 37
O=C(C1=C[C@H](c2ccc(Br)cc2)C[C@H](OCc2ccc(CO)cc2)O1)N1CCN(Cc2ccc3c(c2)OCO3)CC1	Pf growth 48h inconclusive, Pf growth 96h 7.4µM
Cc1ccc(OCC(=O)Nc2ccc3oc(=O)ccc3c2)cc1	none
CC(C)Oc1cc(N)c(Cl)cc1Cl	none
Cc1ccc(O)c(-c2cc(-c3ccccc3[N+](=O)[O-])[nH]n2)c1	Pf growth 48h inconclusive, Shiga toxin inh 44, CHX counter 20
Cc1ccc(CC2CC(=O)N(CCc3ccccc3)C2=O)cc1 (centres undefined)	Pf growth 96h 13.1µM, CHX counter 19.4
CC(Oc1ccccc1Br)C(=O)N1CCc2ccccc21 (centres undefined)	Shiga toxin inh 79.0, CHX counter 51.0
Cn1ncc(Cl)c1C(=O)N1CCC(Cc2ccccc2)CC1	none
O=C(Nc1ccc([N+](=O)[O-])cc1)C1COc2ccccc2O1 (centres undefined)	Pf growth 48h inconclusive (no result: Shiga toxin inh)
Cc1cc2c(s1)c1cnn(Cc3ccccc3F)c(=O)c1n2C(C)C	none (no result: Pf growth 48h, Pf growth 96h, LmPK inhibitor)
NNC(=O)c1ccc(S(=O)(=O)N2CCc3ccccc32)cc1	Pf growth 48h 12µM
CC(=O)Oc1cc2c(cc1Cl)C(c1cccs1)CC1(CC(C)(C)NC(=S)N1)O2 (centres undefined)	Pf growth 48h inconclusive, Pf growth 96h inconclusive
COc1ccc(C(=O)NC(Oc2ccccc2)C(Cl)(Cl)Cl)cc1 (centres undefined)	Pf growth 96h inconclusive
Cc1ccc(-c2nnc(-c3cccc(NC(=O)c4cccs4)c3)o2)cc1	Pf growth 48h inconclusive, Shiga toxin inh 38.6
COc1cccc(-c2ccc(NC(=O)C3CCCN(Cc4nccn4C)C3)cc2)c1 (centres undefined)	Pf growth 48h inconclusive, Pf growth 96h 13.1µM, Shiga toxin inh 35.1, CHX counter 22.2
O=S(=O)(NC1c2cccc3cccc(c23)C1N1CCNCC1)c1ccc(Cl)cc1 (centres undefined)	Pf growth 48h inconclusive
Cc1ccc(NC(=O)c2cccc(S(=O)(=O)N3CCCCC3)c2)cc1	Pf growth 96h inconclusive
COc1ccc(C(=O)NC(=S)NCCc2ccccc2)cc1	none
CN(CCC#N)C(=O)Cn1nc(Cc2ccncc2)c2ccccc2c1=O	Pf growth 96h 13.1µM (no result: Pf growth 48h)
Cc1nc(-c2ccccc2)sc1C(=O)O	Shiga toxin inh 84, CHX counter 31
COc1ccc2oc(C(=O)OC(C)C(=O)NC3(C#N)CCCCC3)c(C)c2c1 (centres undefined)	Pf growth 48h inconclusive (no result: Shiga toxin inh, LmPK inhibitor, CHX counter)
CCCCCC(CC(=O)NO)C(=O)NC(C(=O)N1CCCC1CO)C(C)C (centres undefined)	Pf growth 48h 3.3µM, Pf growth 96h 2.9µM (no result: Shiga toxin inh, LmPK inhibitor, CHX counter)
OC1CCCCC1	none (no result: Shiga toxin inh, LmPK inhibitor, CHX counter)
O=[N+]([O-])c1ccc(F)cc1OCc1nc(-c2cccs2)no1	Shiga toxin inh 95, CHX counter 41

From PubChem
